The structures appear in SMILES notation. Where “and” joins values, the source holds several entries; their conditions need not be identical. Equal entries are not always repeated. The campaign covered roughly 340,000 compounds. About 390 (0.11%) were called active. This excerpt belongs to a sample that is enriched for actives. Values without a mark were called inactive.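 Rule for the calls: active = inhibition above the mean inhibition of all tested compounds plus 3 SD (cut at about 17% in these data); inactive = the rest.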

In the assay the target is Troponin I, cardiac muscle (Homo sapiens) + Troponin T, cardiac muscle (Homo sapiens) + Troponin C, slow skeletal and cardiac muscles (Homo sapiens) (UniProt P19429+P45379+P63316). Kind of assay: calcium desensitizers of cardiac thin filaments – biochemical, IANBD-TnC fluorescence, EC70 calcium, primary screen (AID 493244).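 Note: assay run at fixed EC70 calcium of 1.6 mM.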 Conditions: IANBD-labeled cardiac RTF, Ca2+ fluorescence; at 7.15 µM; stronger effect = higher value.
Regarding `CSCCC1NC(=O)N(CC(=O)Nc2cccc(S(=O)(=O)N3CCCCCC3)c2)C1=O` (stereo not given), the inhibition is -6.38%. Turning to `C/C(=N/NC(=O)c1ccncc1)c1ccc2c(c1)OCO2`, the inhibition was -5.5%.

`O=C1COc2ccc(C(=O)COC(=O)C3CC(O)CN3S(=O)(=O)c3ccc(Cl)cc3)cc2N1` (stereo not given): the inhibition is -1.25%. With `NC(=O)C1(Nc2ccc([N+](=O)[O-])cc2)CCCC1`, the inhibition is 1.13%. To `COc1ccc2oc(N)nc2c1` belongs 1.17%; to `Cc1ccc(CN2CC(C(=O)NNC(=O)Cn3ccc(C(F)(F)F)n3)CC2=O)cc1` (stereo not given), -7.66%. Regarding `N#CCCn1ncc2ccccc21`, the inhibition is -17%. To `O=S(=O)(c1ccccc1)c1nc(Cc2ccccc2)oc1N1CCOCC1` belongs -3.71%; to `CCC(NC(=O)c1cc(COc2ccc(F)c(F)c2)on1)c1ccncc1` (stereo not given), -0.88%. As for `CCOC(=O)C1Cn2c(nc3c(c2=O)C(C)(CC)Cc2ccccc2-3)S1` (stereo not given), the inhibition was -5.87%. The figure for `CC1CN(S(=O)(=O)c2cccc(C(F)(F)F)c2)CN1C(=O)N1CCOCC1` (stereo not given) is 9.08%; for `CC1CCCCC1NC(=O)COC(=O)Cc1ccc(Br)cc1` (stereo not given) it is -1.84%.

With `COc1ccc(C(C#N)(CC(=O)O)c2cnccn2)cc1OC` (stereo not given), the inhibition was 2.97%. The figure for `CCOc1ccc(-n2c(SC(C)C(=O)OC)nc3c(c2=O)SCC3)cc1` (stereo not given) is -6.85%. With `CC(C)c1cc(C(=O)N/N=C/c2ccoc2)c(O)c(C(C)C)c1`, the inhibition was -3.15%. With `COc1ccc(C(=O)NC2CC2)cc1OC1CCN(C/C=C/c2ccccc2)CC1`, the inhibition is 0.64%.

For `COc1ccc(C(CNC(=O)c2cc(S(=O)(=O)Nc3cccc(C)c3)ccc2C)N2CCCC2)cc1` (stereo not given), the inhibition was -1.95%. The figure for `O=C(NCCC1CCCCN1S(=O)(=O)c1ccc(F)cc1)C(=O)NC1CC1` (stereo not given) is -3.06%; for `CCCCSc1nnc2c(n1)OC=Nc1ccccc1-2` it is -2.01%. To `CC(NC(=O)COC(=O)C1CCN(S(=O)(=O)c2ccccc2C(F)(F)F)CC1)c1ccccc1` (stereo not given) belongs -5.89%; to `COc1ccc(Cl)cc1NC(=O)[C@@H]1CCCN1C(=O)c1cccs1`, 5.41%; to `COc1cccc(N(CC(=O)NC2CCCCCC2)S(=O)(=O)c2ccccc2)c1`, -9.96%. To `Cc1cc(S(=O)(=O)NC2CCCC2)ccc1-n1cnnn1` belongs -17.6%; to `C=CCNC(=O)COC(=O)c1ccccc1C(=O)N(C)C1CCCCC1`, 18.3% (active). Consider `O=C(Nc1ccccc1)c1nnsc1S(=O)(=O)c1ccc(Cl)cc1`, for which the inhibition was -4.97%.

In the case of `Cc1cc(C)n(Cc2cnc(N3CCOCC3)s2)n1`, the inhibition was 9.55%.

On to `O=C(Nc1ccc(Br)cc1F)C1CC(=O)N(C2CCCCC2)C1` (stereo not given), for which the inhibition was -4.05%. The figure for `Cc1ccc(C(=O)OCC(=O)NCc2cc(C)c(O)c(C)c2)cc1S(=O)(=O)N1CCCCC1` is 0.34%. The figure for `COC(=O)c1cccc(N(CC(=O)NCC2CCCO2)C(=O)CCC(=O)Nc2cc(C)on2)c1` (stereo not given) is 17.2% (active); for `CC(C)(C)c1ccc(C(=O)NCc2nnc(SCC(=O)N3CCCc4ccccc43)n2-c2ccccc2)cc1` it is -6.84%; for `O=S(=O)(Oc1ccccc1C(=S)N1CCOCC1)c1ccc(Cl)cc1` it is 1.09%. As for `O=C(N[C@@H]1C/C=C\C[C@@H](CC(=O)N(CCO)Cc2ccccc2)C(=O)N[C@H](Cc2ccccc2)COC1=O)OCC1c2ccccc2-c2ccccc21`, the inhibition is -7.62%. Take `Cc1ccsc1C(C(=O)NC1CCCCC1)N(C(=O)Cc1cccs1)C1CC1` (stereo not given): the inhibition was -0.55%.

For `Cc1cc(NC(=O)CCC(=O)N(CC(=O)NCC2CCCO2)c2ccccc2)no1` (stereo not given), the inhibition was 18.5% (active). For `COc1ccc(-n2c(C)cc(C(=O)CN3C(=O)NC4(CCc5ccccc54)C3=O)c2C)cc1` (stereo not given), the inhibition is -0.58%. Turning to `Cc1cc(C)cc(N(CC(=O)NC2CCCC2)C(=O)CCC(=O)Nc2cc(C)on2)c1`, the inhibition is -4.35%. The figure for `COc1ccc(NC(=O)C2COc3ccccc3O2)cc1` (stereo not given) is 1.47%; for `CCCn1c(=O)c(-c2ccccc2)c(O)c2ccccc21` it is -0.9%; for `Cc1cc2oc(=O)cc(-c3ccccc3)c2c(C)c1-c1ccc(OC(F)(F)F)cc1` it is -2.33%. To `CCc1nnc(NC(=O)c2cc(S(=O)(=O)N3CCN(CC)CC3)ccc2Cl)s1` belongs -8.17%; to `CC(=O)c1nn(-c2cccc(C(F)(F)F)c2)c(=O)[nH]c1=O`, -1.11%; to `COc1cc(OC)c2c(c1)OC(=O)CC2c1cc(OC)c(OC)c(OC)c1` (stereo not given), -1.64%. Consider `Cc1ccc(S(=O)(=O)N(CC(=O)N2CCc3ccccc3C2)c2cccc(Cl)c2)cc1`, for which the inhibition is -9%.

With `CN(CCCC(=O)Nc1nccs1)S(=O)(=O)c1ccc(Cl)cc1`, the inhibition was -8.75%. With `CCCCCn1c(=O)c(C(=O)OCC)c(Cl)c2ccccc21`, the inhibition is 2.78%. For the compound `Cc1ccc(-n2c(=O)c(C#N)cc3c(=O)n4ccccc4nc32)cc1C`, the inhibition was -2.12%. Regarding `Cc1c(S(=O)(=O)N2CC(C)CC(C)C2)c(=O)n(C)c(=O)n1C` (stereo not given), the inhibition was -1.29%. On to `Cn1c(N)cc(=O)n(C)c1=S`, for which the inhibition was 1.39%.

For the compound `COc1ccc(NC(=O)CCC(=O)Nc2nnc(C3CCCCC3)s2)cc1`, the inhibition was -6.36%. Consider `C/C(=N\NC(=O)COc1ccc(C)cc1[N+](=O)[O-])c1ccc2c(c1)OCCO2`, for which the inhibition is -7.39%.

Take `COC(=O)CCc1sc(Nc2ccc(Br)cc2)nc1-c1ccc(OC)cc1`: the inhibition was 20.8% (active). Turning to `Cc1ccc(-c2c[n+](=O)c3c(n2[O-])CCC3)cc1`, the inhibition was -7.98%. As to `CC(C)(C)c1ccc(C(CC(=O)O)NS(=O)(=O)Cc2ccccc2)cc1` (stereo not given), the inhibition was -9.83%. Regarding `Cc1cc(NC(=O)CCC(=O)N(CC(=O)NCC2CCCO2)c2ccccc2C)no1` (stereo not given), the inhibition was -4.7%. To `CC1CC(C)CN(C(=O)CSc2ccsc2[N+](=O)[O-])C1` (stereo not given) belongs -12.4%; to `C=CCC(CC=C)(C(N)=O)c1ccccc1`, -6.01%; to `CC(C)C[C@H]1CN=C(Nc2ccccc2)N1CC1CCCCC1`, -2.92%. As to `Cc1ccc(CNC(=O)Cc2cn(C)c3ccccc23)cc1`, the inhibition is -0.42%.

Take `CCOC(=O)C(C)Oc1cccc2c(=O)n(CC(=O)NCCc3ccc(OC)c(OC)c3)ccc12` (stereo not given): the inhibition is -4.75%. The figure for `CCNC(=S)NCC` is -5.85%. To `COc1cc(C(=O)N(C)Cc2cccc(OC)c2OC)ccc1OCC(=O)Nc1cccc(C(F)(F)F)c1` belongs 6.06%; to `COC(=O)C1(C)NC(c2ccccc2OC)C2C(=O)N(c3ccccc3)C(=O)C21` (stereo not given), -1.37%.

`Cc1ccc(S(=O)(=O)N(CC(=O)Nc2cccc([N+](=O)[O-])c2)Cc2ccc(Cl)cc2)cc1`: the inhibition was 18.4% (active). To `COc1ccc2c(c1)cc1n2CCN=C1NN` belongs -7.01%; to `C[C@]12c3[nH]c4ccc(Cl)cc4c3CCN1C(=O)[C@@H](CC(=O)NCCCn1ccnc1)C[C@@H]2C(=O)N1CCOCC1`, -5.19%; to `N#CC1(Nc2ccc(-c3ccc(Cl)cc3)cc2)CCCC1`, -2.12%.

`O=C1Nc2c(Br)cc(Br)cc2C1(O)N1CCOCC1` (stereo not given): the inhibition was -1.44%.

As for `O=C1c2ccccc2C(Nc2ccc3c(c2)OCCO3)N1Cc1ccco1` (stereo not given), the inhibition was 0.13%. As for `CCc1noc(C)c1C(=O)Oc1ccc(N(C)S(=O)(=O)c2ccc(C)c(C)c2)cc1`, the inhibition is 0.79%. Take `COc1ccc(NC2=CC(=S)NC(C)(C)C2)cc1`: the inhibition is -18.1%. To `CCS(=O)(=O)c1ccc(-c2cccc(NC(=O)c3ccc(Br)o3)c2)nn1` belongs 9.7%; to `COc1ccc(NC(=O)CC2COc3ccccc3O2)c(OC)c1` (stereo not given), 17.3% (active); to `CSc1ncnc2c1ncn2CC(=O)C1CCC2C3CCC4=CC(=O)CCC4(C)C3CCC12C` (stereo not given), -3.91%. To `Cc1nc2ccc(S(=O)(=O)NCC(=O)O)cc2s1` belongs -1.72%.

As to `CNC(=O)COc1ccc(S(=O)(=O)Nc2ccccc2)cc1`, the inhibition was -0.29%.

In the case of `CCN1C(=O)/C(=C2\SC(N3CCCCC3)=NC2=O)c2ccccc21`, the inhibition was -0.1%.

For the compound `CCCCCCCCNS(=O)(=O)CCNC1CCCCC1`, the inhibition is -2.61%. Turning to `Cc1ccccc1N(C(=O)Cc1cccs1)C(C(=O)NC1CCCCC1)c1cn(C)nc1C` (stereo not given), the inhibition is -6.48%. As to `Cc1c(CCOC(=O)CC23CC4CC(CC(C)(C4)C2)C3)sc[n+]1Cc1ccc([N+](=O)[O-])cc1`, the inhibition was -12.4% and -2.7%. For the compound `C=CCn1c(N)cc(=O)nc1SCC(=O)Nc1cccc2ccccc12`, the inhibition was -2.98%. Turning to `COc1cc(OC)cc(-c2c(-c3ccc(F)cc3)c3cc(-c4ccc5cc[nH]c5c4)ccc3n2C)c1`, the inhibition is 0.02%. To `O=C(Nc1cccnc1)c1cc2cc(Br)ccc2oc1=O` belongs 3.93%; to `COC(=O)c1ccc(COC(=O)CNC(=O)c2cccc(OC)c2)o1`, -10.2%; to `CC(Sc1nnc(COc2ccccc2)n1-c1ccccc1)C(=O)O` (stereo not given), 2%.

In the case of `CCOC(=O)N1CCN(Cc2nc3cc(NC(=O)CC)ccc3n2CC)CC1`, the inhibition was -8.27%. The figure for `O=C(CN1CCOCC1)Nc1cccc([N+](=O)[O-])c1` is -4.8%; for `COc1ccccc1-c1n[nH]c2c1[C@H](C)CC[C@H]2C(C)C` it is -2.28%. The figure for `COC(=O)C1=NN(c2ccccc2)C2C(=O)N(c3ccccc3OC)C(=O)C12` (stereo not given) is -2.73%. The figure for `Cc1cccc(-c2c(NC(=O)c3ccco3)oc3ccc(Cl)cc3c2=O)c1` is -4.74%; for `CCn1c(O)c(N=NC2=NC(=O)CS2)c2cc(C)ccc21` it is 3.93%.

Source of the values: PubChem BioAssay AID493244 (The Scripps Research Institute Molecular Screening Center, 2011).
